For experiment [1], the target named is ATP-dependent translocase ABCB1 (Homo sapiens) (UniProt P08183). Put plainly: MDR1 (ABCB1) efflux transporter inhibition, cell-based (AID 377; in the data active means fluorescence slope change above about 50%). The conditions noted are these: MDR1-expressing cells, fluorescent substrate accumulation slope; stronger effect = higher value; concentration not given here.
Experiment [2] can be described thus: circadian clock period modulators, cell-based, LOPAC library, luminescence reporter (AID 2774).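 Further: values are relative to mean of DMSO wells on each plate.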 The following applies: circadian reporter cells, at 7 µM, actives lie on both sides.
Experiment [3] deals with Hepatitis C virus NS3 helicase. Description: HCV NS3 helicase inhibitors, primary screen, biochemical, fluorescence polarization, LOPAC1280 library (AID 687035; in the data active means inhibition above about 37%). The conditions noted are these: Purified HCV NS3 helicase, Cy5-dT15 ssDNA binding fluorescence polarization; stronger effect = higher value; concentration not given here. For orientation: Polarisation of emitted light reports the rotation of a fluorescent probe.

Experiment [4] in a line: Cy5 fluorescence quenching or enhancement artefacts, artefact control for HCV NS3 helicase inhibitor project, biochemical, LOPAC1280 (AID 687037). The following applies: Cy5-DNA-NS3h complex fluorescence interference counterscreen.
A short description of experiment [5]: sensitizers of A549 cells to miR-34 induction, primary screen, imaging, A549 dox-inducible miR-34, nuclei and caspase counts (AID 1347080;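 active means compounds whose cell count with miR-34 switched on is under 0.7 times the count with it off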). The following applies: A549 miR-34 inducible, Hoechst nuclei count, 48 h.
A short description of experiment [6]: phospholipid biosynthesis inhibitors in animal cells, primary screen, cell-based, LOPAC library, screen 4 (AID 1347384). The following applies: phospholipid biosynthesis inhibition screen, at 10 µM.
A short description of experiment [7]: viability rescue of complex I mutant cybrids, primary screen, cell-based, galactose medium, ATP luminescence (AID 1645843;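 active means z-score of at least 1.8 in each of two replicates, scored against plate mean and spread of sample wells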;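 further: positive z means more ATP and so rescue of galactose-driven cybrid death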). The conditions noted are these: complex I mutant cybrid cells, 72 h, stronger effect = higher value.
Experiment [8] can be described thus: hESC survival regulators, cell-based (AID 493140).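 Further: cells exposed to compounds for four days before counting.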 The conditions noted are these: human embryonic stem cell survival screen; stronger effect = higher value.
Setting [9] is: stronger effect = lower value, cell number ratio, induced over uninduced.
Setting [10] is: measured here: relative caspase fold change +Dox/-Dox.
Setting [11] is: measured here: total cells with miR-34 induction, stronger effect = lower value.
[12] abbreviates: measured here: total cells without miR-34 induction.

Results filed as inconclusive are left out. Active and inactive are the calls of the source. Unless noted, how the calls were made is not given here.

Chain of ATP-dependent translocase ABCB1 (Homo sapiens) (P08183 whole entry, looked up): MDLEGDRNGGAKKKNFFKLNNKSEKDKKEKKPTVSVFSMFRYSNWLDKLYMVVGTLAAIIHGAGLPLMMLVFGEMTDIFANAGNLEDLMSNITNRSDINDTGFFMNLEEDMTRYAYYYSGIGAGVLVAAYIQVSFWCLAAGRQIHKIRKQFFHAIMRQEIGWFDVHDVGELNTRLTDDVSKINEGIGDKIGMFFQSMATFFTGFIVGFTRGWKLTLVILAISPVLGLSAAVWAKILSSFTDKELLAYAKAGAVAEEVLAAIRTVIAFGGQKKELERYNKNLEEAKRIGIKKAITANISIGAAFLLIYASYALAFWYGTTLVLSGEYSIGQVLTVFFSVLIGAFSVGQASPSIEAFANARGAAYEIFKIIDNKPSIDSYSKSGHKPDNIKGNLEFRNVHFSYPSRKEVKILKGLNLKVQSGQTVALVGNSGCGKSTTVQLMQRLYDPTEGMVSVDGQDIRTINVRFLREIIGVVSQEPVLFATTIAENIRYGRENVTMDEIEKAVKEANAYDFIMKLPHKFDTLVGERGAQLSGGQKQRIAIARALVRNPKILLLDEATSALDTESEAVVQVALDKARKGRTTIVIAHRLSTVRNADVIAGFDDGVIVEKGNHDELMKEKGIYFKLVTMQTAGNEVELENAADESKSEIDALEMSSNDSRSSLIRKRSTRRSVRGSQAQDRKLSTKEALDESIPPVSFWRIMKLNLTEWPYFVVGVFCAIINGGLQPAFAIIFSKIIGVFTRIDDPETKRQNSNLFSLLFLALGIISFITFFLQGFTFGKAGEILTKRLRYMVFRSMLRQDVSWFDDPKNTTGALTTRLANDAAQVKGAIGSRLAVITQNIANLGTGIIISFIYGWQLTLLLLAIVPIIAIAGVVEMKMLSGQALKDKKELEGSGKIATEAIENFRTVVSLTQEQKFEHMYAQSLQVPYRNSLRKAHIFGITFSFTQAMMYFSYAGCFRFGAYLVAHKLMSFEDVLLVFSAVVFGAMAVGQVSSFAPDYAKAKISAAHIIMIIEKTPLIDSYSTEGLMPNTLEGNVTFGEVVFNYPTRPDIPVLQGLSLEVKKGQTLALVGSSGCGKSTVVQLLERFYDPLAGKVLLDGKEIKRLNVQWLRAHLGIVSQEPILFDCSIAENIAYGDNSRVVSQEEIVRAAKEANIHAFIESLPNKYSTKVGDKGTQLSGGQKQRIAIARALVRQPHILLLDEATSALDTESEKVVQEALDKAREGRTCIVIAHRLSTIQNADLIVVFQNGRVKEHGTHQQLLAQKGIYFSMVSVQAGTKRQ

Turning to `NCC1OC(O[C@@H]2[C@H](O)C(OC3C(O)C(N)CC(N)C3OC3OC(CO)C(O)C(O)C3N)O[C@@H]2CO)C(N)C(O)C1O` (some centres not stated), the fluorescence slope change in experiment [1] is 14.4% (inactive). Besides, the period change in experiment [2] was 0.005 h (inactive). In addition, in experiment [3], the inhibition is 0% (inactive). For the same compound, the fluorescence ratio (interference) in experiment [4] is 1 (inactive). Further, the fold change in experiment [5] (setting [9]) is 0.998 (inactive); in experiment [5] (setting [10]), 1.38. Besides, the cell count was 9490 in experiment [5] (setting [11]) and 9510 in experiment [5] (setting [12]). For the same compound, in experiment [6], the result was inactive. Further, the z-score in experiment [7] is 0.61 (inactive).

On to `Nc1ncnc2c1ncn2[C@@H]1O[C@H](CO)[C@H](O)C1O` (some centres not stated), for which the period change in experiment [2] is 0.045 h (inactive). Moreover, the survival in experiment [8] is 3.25 (inactive). In addition, the inhibition in experiment [3] was -1% (inactive). In experiment [4], the fluorescence ratio (interference) was 0.9 (inactive). Moreover, the fold change in experiment [5] (setting [9]) is 1 (inactive); in experiment [5] (setting [10]) it was 1.47. The cell count in experiment [5] (setting [11]) and in experiment [5] (setting [12]) was 11100 in each case. The compound was called inactive in experiment [6]. In addition, the z-score in experiment [7] was 2.61 (active).

Regarding `CN1C2CCC1CC(OC(=O)C(O)c1ccccc1)C2` (configuration not stated), the period change in experiment [2] is 0.16 h (inactive). Besides, the fold change was 1.02 (inactive) in experiment [5] (setting [9]) and 1.06 in experiment [5] (setting [10]). The values for the cell count in experiment [5] (setting [11]) and in experiment [5] (setting [12]) were 10900 and 10700, respectively. The result in experiment [6] was inactive. The z-score in experiment [7] is 0.155 (inactive).

With `S=c1[nH]c(-c2ccccc2)cn1-c1ccccc1`, the fold change in experiment [5] (setting [9]) was 0.982 (inactive); in experiment [5] (setting [10]) it was 1.24. Moreover, the cell count in experiment [5] (setting [11]) was determined as 9110; in experiment [5] (setting [12]) it was 9280. In experiment [6], the result was inactive. The z-score in experiment [7] was -0.15 (inactive).

In the case of `COC(=O)C(N)Cc1ccc(Cl)cc1` (configuration not stated), the period change in experiment [2] was -0.02 h (inactive). Further, the inhibition in experiment [3] was 1% (inactive). The fluorescence ratio (interference) in experiment [4] was 1 (inactive). Moreover, the fold change in experiment [5] (setting [9]) is 0.984 (inactive); in experiment [5] (setting [10]), 1.85. For the same compound, the cell count in experiment [5] (setting [11]) was 9580; in experiment [5] (setting [12]), 9740. In addition, in experiment [6], the compound was classed as inactive. Also, the z-score in experiment [7] is 0.46 (inactive).

Consider `O=C(NOCC1CC1)c1cc(Br)c(F)c(F)c1Nc1ccc(I)cc1Cl`, for which the fold change in experiment [5] (setting [9]) is 1.16 (inactive); in experiment [5] (setting [10]), 1.35. For the same compound, the cell count was 1380 in experiment [5] (setting [11]) and 1180 in experiment [5] (setting [12]). In addition, in experiment [6], the call was inactive. The z-score in experiment [7] is -1.36 (inactive).

As to `Fc1ccc2[nH]c(CN3CCN(c4ccccn4)CC3)cc2c1`, the results for the fold change in experiment [5] (setting [9]) and in experiment [5] (setting [10]) were 0.975 (inactive) and 1.18, respectively. Moreover, the results for the cell count in experiment [5] (setting [11]) and in experiment [5] (setting [12]) were 8710 and 8930, respectively. For the same compound, in experiment [6], the compound was called inactive. In addition, the z-score in experiment [7] was -1.13 (inactive).

With `NS(=O)(=O)c1ccc(-n2nc(C(F)(F)F)cc2-c2ccc(Cl)cc2)cc1`, the values for the fold change in experiment [5] (setting [9]) and in experiment [5] (setting [10]) were 1.1 (inactive) and 0.617, respectively. In addition, the cell count in experiment [5] (setting [11]) came to 7530; in experiment [5] (setting [12]), 6870. Besides, the compound was classed as inactive in experiment [6]. For the same compound, the z-score in experiment [7] is 2.57 (active).

`CNc1ncnc2c1ncn2[C@@H]1O[C@H](CO)[C@H](O)C1O` (some centres not stated): the period change in experiment [2] was -0.015 h (inactive). The inhibition in experiment [3] is -2% (inactive). In experiment [4], the fluorescence ratio (interference) is 1 (inactive). Also, the fold change is 1.08 (inactive) in experiment [5] (setting [9]) and 1.05 in experiment [5] (setting [10]). The values for the cell count in experiment [5] (setting [11]) and in experiment [5] (setting [12]) were 10300 and 9460, respectively. In addition, the compound was classed as inactive in experiment [6]. For the same compound, the z-score in experiment [7] was 0.765 (inactive).

For the compound `c1cnc2c(c1)ccc1cccnc12`, in experiment [2], the period change is 0.09 h (inactive). Besides, the inhibition in experiment [3] was -3% (inactive). The fluorescence ratio (interference) in experiment [4] was 1 (inactive). Besides, the fold change in experiment [5] (setting [9]) is 0.996 (inactive); in experiment [5] (setting [10]), 2.62. The cell count came to 2190 in experiment [5] (setting [11]) and 2200 in experiment [5] (setting [12]). Also, the compound was classed as inactive in experiment [6]. Further, the z-score in experiment [7] is -1.21 (inactive).

Consider `O=C(O)/C=C/c1cnc[nH]1`, for which, in experiment [2], the period change is -0.135 h (inactive). The inhibition in experiment [3] is -2% (inactive). The fluorescence ratio (interference) in experiment [4] was 1 (inactive). Moreover, the results for the fold change in experiment [5] (setting [9]) and in experiment [5] (setting [10]) were 1.01 (inactive) and 2.13, respectively. The cell count turned out to be 10700 in experiment [5] (setting [11]) and 10600 in experiment [5] (setting [12]). The call in experiment [6] was inactive. Further, in experiment [7], the z-score was 0.495 (inactive).

Broadly, the inhibition is the drop in the measured response relative to a control, in per cent.

For the origin of these results see PubChem BioAssay.
